Where “and” joins values, the source holds several entries; their conditions need not be identical. Equal entries are not always repeated. Among all 5,500 compounds or so, about 2,000 (36%) were called active. About 18% were inconclusive and are not listed. No stated cut-off is given here; in the data, active means normalized growth mostly below about 0.91 (no sharp cut-off); inconclusive means no clear call, values can overlap the other calls; inactive means mostly above about 0.92. The list shows a part of the results.
Test: chemical genetic growth profiling, strain panel (AID 1159580);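 further: tested at 20 µM; growth read once vehicle control cultures reached saturation at 30 °C; 1 = growth at the plate median or of vehicle wells; lower values mean less growth of the strain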
Conditions: S. cerevisiae deletion strains, growth OD

Measured: normalized growth

COc1cc([C@@H]2c3cc4c(cc3[C@H](O)[C@H]3COC(=O)[C@@H]23)OCO4)cc(OC)c1OC
inactive: locus YAL021C, strain ccr4, hits give low values 1 | locus YAL026C, strain drs2, hits give low values 1.03 | locus YAL030W, strain snc1, hits give low values 1.02 | locus YBL061C, strain skt5, hits give low values 1 | locus YBR009C, strain hhf1, hits give low values 1 | locus YBR021W, strain FUR4, hits give low values 1.04 | locus YBR023C, strain chs3, hits give low values 1.02 | locus YBR171W, strain sec66, hits give low values 1.02 | locus YBR229C, strain ROT2, hits give low values 1 | locus YBR231C, strain swc5, hits give low values 1.02 | locus YBR279W, strain paf1, hits give low values 1.02 | locus YCL011C, strain gbp2, hits give low values 1.02 | locus YCL016C, strain dcc1, hits give low values 1.01 | locus YCL029C, strain bik1, hits give low values 0.983 | locus YCL069W, strain vba3, hits give low values 1.02 | locus YCR088W, strain abp1, hits give low values 1.02 | locus YDL005C, strain med2, hits give low values 1.02 | locus YDL035C, strain GPR1, hits give low values 0.991 | locus YDL040C, strain nat1, hits give low values 1.02 | locus YDL074C, strain BRE1, hits give low values 0.949 | locus YDL101C, strain DUN1, hits give low values 1.01 | locus YDL134C, strain PPH21, hits give low values 1.03 | locus YDL185W, strain tfp1, hits give low values 0.945 | locus YDL192W, strain arf1, hits give low values 1.01 | locus YDR001C, strain nth1, hits give low values 1.02 | locus YDR069C, strain doa4, hits give low values 1.03 | locus YDR101C, strain arx1, hits give low values 0.98 | locus YDR137W, strain rgp1, hits give low values 1.05 | locus YDR159W, strain sac3, hits give low values 1.03 | locus YDR162C, strain NBP2, hits give low values 1.01 | locus YDR195W, strain ref2 1.04 | locus YDR297W, strain sur2, hits give low values 1.03 | locus YDR318W, strain mcm21, hits give low values 0.999 | locus YDR334W, strain swr1, hits give low values 1.02 | locus YDR335W, strain msn5, hits give low values 1.02 | locus YDR388W, hits give low values 0.988 | locus YDR392W, strain spt3, hits give low values 0.989 | locus YDR502C, strain sam2, hits give low values 0.989 | locus YEL003W, strain gim4, hits give low values 1.02 | locus YEL037C, strain rad23, hits give low values 1.01 | locus YEL061C, strain CIN8 (second series), hits give low values 1.02 | locus YEL061C, strain CIN8, hits give low values 1.01 | locus YER015W, strain faa2, hits give low values 1.02 | locus YER016W, strain bim1, hits give low values 1.02 | locus YER110C, hits give low values 0.98 | locus YER111C, strain swi4, hits give low values 1.01 | locus YER155C, strain BEM2 (second series), hits give low values 1.02 | locus YER155C, strain BEM2, hits give low values 0.986 | locus YER167W, strain BCK2, hits give low values 1 | locus YFR010W, strain ubp6, hits give low values 1.02 | locus YGL078C, strain dbp3, hits give low values 0.972 | locus YGL086W, strain mad1, hits give low values 0.983 | locus YGL167C, strain pmr1, hits give low values 1.02 | locus YGL173C, strain kem1, hits give low values 1.02 | locus YGL227W, strain vid30, hits give low values 1.03 | locus YGL240W, strain doc1, hits give low values 1.03 | locus YGL248W, strain PDE1, hits give low values 1.03 | locus YGL253W, strain hxk2, hits give low values 1.02 | locus YGR135W, strain pre9, hits give low values 1.02 | locus YGR229C, strain SMI1, hits give low values 1.02 | locus YGR252W, strain gcn5, hits give low values 1.17 | locus YHR013C, strain ard1, hits give low values 1.03 | locus YHR027C, strain rpn1, hits give low values 1.02 | locus YHR030C, strain SLT2, hits give low values 0.987 and 0.98 | locus YHR079C, strain IRE1 (second series), hits give low values 0.983 | locus YHR079C, strain IRE1, hits give low values 0.983 | locus YHR094C, strain hxt1, hits give low values 0.999 | locus YHR129C, strain ARP1, hits give low values 1.01 | locus YHR142W, strain chs7, hits give low values 1.03 | locus YHR200W, strain rpn10, hits give low values 0.976 | locus YIL066C, strain RNR3, hits give low values 1.01 | locus YIL073C, strain SPO22, hits give low values 0.961 | locus YIL125W, strain kgd1, hits give low values 0.994 | locus YIR030C, strain dcg1, hits give low values 0.995 | locus YJL092W, strain hpr5, hits give low values 1.02 | locus YJL095W, strain BCK1 (second series), hits give low values 1.02 | locus YJL095W, strain BCK1, hits give low values 1.05 and 0.988 | locus YJL115W, strain asf1, hits give low values 1.04 | locus YJL129C, strain trk1, hits give low values 1.04 | locus YJL134W, strain LCB3, hits give low values 0.986 | locus YJL154C, strain vps35, hits give low values 1.01 | locus YJL164C, strain tpk1, hits give low values 1 | locus YJL166W, strain qcr8, hits give low values 1.03 | locus YJL168C, strain set2, hits give low values 0.989 | locus YJL187C, strain SWE1 (second series), hits give low values 1.01 | locus YJR043C, strain POL32, hits give low values 1.01 | locus YJR066W, strain TOR1, hits give low values 0.917

From PubChem BioAssay AID1159580 (chemical genetic matrix, 2015)
